Source: PubChem BioAssay
Rows were chosen to be rich in hits. Some 1.9% of all compounds tested hit in one or more screens of this group.
sEH inh – soluble epoxide hydrolase (human) inhibition. AID 707. recombinant human sEH enzymatic activity assay. inhibition, % at 2 µM. 91,000 compounds, 0.34% hits; in the data active = inhibition above about 80%
Target sequence (P34913 whole entry, looked up): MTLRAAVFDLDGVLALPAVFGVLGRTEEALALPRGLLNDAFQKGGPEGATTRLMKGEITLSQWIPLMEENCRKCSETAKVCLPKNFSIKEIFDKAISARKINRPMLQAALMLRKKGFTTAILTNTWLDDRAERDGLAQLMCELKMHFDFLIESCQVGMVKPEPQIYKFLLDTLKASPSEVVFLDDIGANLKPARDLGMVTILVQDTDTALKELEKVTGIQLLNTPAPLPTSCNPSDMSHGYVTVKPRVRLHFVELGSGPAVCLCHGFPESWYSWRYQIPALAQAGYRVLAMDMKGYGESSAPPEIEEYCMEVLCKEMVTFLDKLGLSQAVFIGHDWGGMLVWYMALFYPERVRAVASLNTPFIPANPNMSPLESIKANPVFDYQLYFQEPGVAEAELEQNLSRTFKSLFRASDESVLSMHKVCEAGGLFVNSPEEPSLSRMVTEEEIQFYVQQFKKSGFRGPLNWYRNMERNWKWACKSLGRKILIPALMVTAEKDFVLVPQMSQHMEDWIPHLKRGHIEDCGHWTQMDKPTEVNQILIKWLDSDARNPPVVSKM
cytoskel mod – alters cytoskeleton assembly in HUVEC cells | HUVEC TNFa F-actin phalloidin imaging, high content | inhibition, % at 2 µM | 91,000 compounds, 0.18% hits | AID 836;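 active = inhibition above the batch mean plus 3 SD and confirmed as a hit by visual image inspection, cut at about 30% in these data, passing the limit was not always enough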
Calb biofilm kill – kills Candida albicans biofilms; inhibition, % at 6 µM; C. albicans biofilm + clotrimazole, Alamar Blue; 85,000 compounds, 0.14% hits;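 active = inhibition above 20%; inactive = inhibition below 20%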;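 also: preformed 24 hr biofilms exposed to compound for 48 hr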
Measles CPE – protection of cells from measles virus; 140,000 compounds, 1.5% hits; AID 841; protection (pct of control), % at 4 µM; Measles virus-infected cells, CPE protection, absorbance; in the data active = protection mostly above about 24%, no sharp cut-off; inactive = mostly below about 26%
sEH act – soluble epoxide hydrolase (human) activation; P34913; purified human sEH enzymatic activity, activator screen; activation, % at 2 µM; 91,000 compounds, 0.04% hits; AID 717; in the data active = activation above about 37%
Large screens that a line does not name were inactive.

c1ccc(Cn2c(-c3ccco3)nc3nc4ccccc4nc32)cc1	sEH act 38
Cc1ccc(CC2SC(=Nc3ccccc3)N(c3ccccc3)C2=O)cc1 (stereo unspecified)	none (no result: sEH inh, cytoskel mod, Calb biofilm kill, sEH act)
Cc1ccc(NC(=O)c2cccs2)cc1	none
CCCn1c(CN(C)Cc2ccccc2)nc2c1c(=O)n(C)c(=O)n2C	none
COCc1nnc(NC(=O)CSc2ccccc2)s1	none
COCCOCCOCCC(=O)NC1CC2CCC1(C)C2(C)C (stereo unspecified)	Measles CPE 51
CC1(C)C2CCC1(C)C(NC(=O)CCN1CCCCC1)C2 (stereo unspecified)	none (no result: sEH inh, sEH act)
O=c1c2c3c(sc2nc2n1CCC2)CCC3	cytoskel mod 37, Measles CPE 36
CCCCCCCCCSc1n[nH]c(N)n1	Measles CPE 60 (no result: Calb biofilm kill)
CCOC(=O)c1c(-c2ccc(C)o2)csc1NC(=S)NC(=O)N(C)C	none (no result: Calb biofilm kill)
CN(Cc1ccccc1)Cc1nc2c(c(=O)n(C)c(=O)n2C)n1CCc1ccccc1	none (no result: Measles CPE)
CCN(CC)c1ccc(NC(=O)COC(=O)c2ccc3ccccc3n2)cc1	none
Cc1ccc2c(c1)cc1c(=O)[nH]ncn12	none (no result: Calb biofilm kill)
Cc1ccoc1C(=O)NCCCNC(=O)c1occc1C	none
COc1ccc(C(C)=O)cc1CSCCC#N	none
CS(=O)(=O)N1CCC(C(=O)N2CCc3ccccc3C2)CC1	sEH act 39
CC(=O)c1cccc(NC(=O)NC(C)C2CCCO2)c1 (stereo unspecified)	none
CCNC(=O)c1ccccc1-c1nc(-c2ccccc2Cl)no1	Measles CPE 35
O=c1c2c3c(sc2nc2n1CCCC2)CCCC3	none
O=C(Cn1cnc2c(nnn2-c2ccccc2)c1=O)N1CCCc2ccccc21	Measles CPE 53 (no result: sEH inh, cytoskel mod, sEH act)
N#C/C(=C\c1ccccc1)c1nc2ncccc2[nH]1	Measles CPE 56 (no result: Calb biofilm kill)
CCN1CCN(C(=O)c2oc(=O)c3ccccc3c2-c2ccc(C)cc2)CC1	none (no result: sEH inh, cytoskel mod, sEH act)
OCCNc1nc2ccc(Cl)cc2[nH]1	none
Cc1cc(Cl)c(OCCCN(C)C)c(Br)c1	Measles CPE 48 (no result: sEH inh, cytoskel mod, Calb biofilm kill, sEH act)
CCCn1c(SCC(=O)O)nc2ccccc21	none
O=C(NCc1ccc2c(c1)OCO2)C1CCN(Cc2cnn(-c3ccccc3)c2-n2cccc2)CC1	sEH inh 84
CCOc1cccc(C2c3c(oc4cc(C)c(C)cc4c3=O)C(=O)N2CCCN(C)C)c1 (stereo unspecified)	none
CCCCCCCCSc1n[nH]c(N)n1	none (no result: sEH inh, cytoskel mod, Calb biofilm kill, sEH act)
CCCCCn1c(-c2ccco2)nc2nc3ccccc3nc21	none (no result: sEH inh, sEH act)
Cc1ccc(-c2noc(CSc3nc(N)cc(N)n3)n2)cc1	cytoskel mod 35 (no result: sEH inh, sEH act)
COCc1nnc(NC(=O)CSc2ccc(C)cc2)s1	Measles CPE 23
Cc1ccc(C(=O)NCc2ccco2)cc1Br	none
Cc1cccc(-n2c(CNC(=O)c3ccc(S(=O)(=O)N4CCCC4)cc3)n[nH]c2=S)c1	Measles CPE 36
COc1cccc(-c2csc(N3CCN(C(=S)Nc4ccccc4)CC3)n2)c1	none (no result: Calb biofilm kill)
O=C(CN1C(=O)C2C3c4ccccc4C(c4ccccc43)C2C1=O)Nc1cccc(C(=O)O)c1 (stereo unspecified)	none (no result: sEH inh, cytoskel mod, Calb biofilm kill, sEH act)
CN=C(Nc1cccc(OC)c1)SC1CC(=O)N(c2ccc(C(=O)O)cc2)C1=O (stereo unspecified)	none (no result: sEH inh, cytoskel mod, Calb biofilm kill, sEH act)
Cc1[nH]c(=O)[nH]c(=O)c1NC(=O)c1cccs1	Measles CPE 25
C/C(=N\Nc1cc(Cl)nc(C)n1)c1ccc(C)cc1	sEH act 52 (no result: Calb biofilm kill, Measles CPE)
NS(=O)(=O)c1cccnc1Nc1c(Cl)cccc1Cl	none (no result: Calb biofilm kill)
COCCN(Cc1cc2ccc(C)cc2n2nnnc12)Cc1nnnn1C(C)(C)C	none
CCCCSc1ccc2nc(-c3ccc(C#N)cc3)cn2c1	Measles CPE 43 (no result: Calb biofilm kill)
N=C1C=CC=C2C1=NC1(CCCCC1)N2O	none (no result: sEH inh, sEH act)
Cc1ccoc1C(=O)NCc1occc1C(=O)O	Measles CPE 41 (no result: sEH inh, cytoskel mod, sEH act)
CC([NH2+][O-])C(C)(C)NO (stereo unspecified)	none
O=C(NCc1ccco1)C(=O)NCC1OCCN1S(=O)(=O)c1ccc(F)cc1 (stereo unspecified)	Measles CPE 50 (no result: sEH inh, cytoskel mod, Calb biofilm kill, sEH act)
COc1ccc(Oc2nc(SC)nc3ccccc23)cc1	none (no result: Calb biofilm kill)
O=C1c2cccnc2-c2ncccc21	Measles CPE 46 (no result: cytoskel mod)
O=C(O)c1ccccc1Nc1ccc([N+](=O)[O-])cc1	Measles CPE 83 (no result: sEH inh, cytoskel mod, Calb biofilm kill, sEH act)
COc1cc2c(cc1OC)CN(C(=O)c1ccccc1C(=O)O)CC2	Measles CPE 60
COc1cccc(OCC(O)CN(CCO)Cc2ccccc2)c1 (stereo unspecified)	Measles CPE 32 (no result: Calb biofilm kill)
CCN(CC)S(=O)(=O)c1ccc(/C=C/C(=O)OCC(=O)Nc2ccc(S(N)(=O)=O)cc2)cc1	Measles CPE 28 (no result: sEH inh, cytoskel mod, Calb biofilm kill, sEH act)
Cc1c(NC(=S)N/N=C\c2ccccc2O)c(=O)n(-c2ccccc2)n1C	Measles CPE 55 (no result: sEH inh, cytoskel mod, Calb biofilm kill, sEH act)
CCOC(=O)N1CCN(CC(O)COc2ccccc2C(C)C)CC1 (stereo unspecified)	none (no result: sEH inh, sEH act)
CCc1nnc(NC(=O)CSc2nnc(COc3ccccc3)n2Cc2ccccc2)s1	none
Cc1ccc(OCC(=O)Nc2ccc([N+](=O)[O-])cn2)cc1C	none (no result: Calb biofilm kill, Measles CPE)
COc1ccc(-n2c(CNC(=O)c3ccc(S(=O)(=O)N4CCCC4)cc3)n[nH]c2=S)cc1	none (no result: Calb biofilm kill)
CC(C)CCn1c(Oc2ccccc2Cl)nc2c1c(=O)n(C)c(=O)n2C	Measles CPE 49
Cc1ccc(-n2c(SCC(=O)NCCN3C(=O)CSC3=O)nnc2-c2ccccc2)cc1	none (no result: sEH inh, cytoskel mod, Calb biofilm kill, sEH act)
CN(Cc1ccccc1)Cc1nc2c(c(=O)n(C)c(=O)n2C)n1Cc1ccccc1Cl	Measles CPE 53 (no result: cytoskel mod)
CSc1nnc2c3ccccc3n(Cc3ccccc3)c2n1	none
O=C(Oc1ccc2ccccc2c1Br)N1CCCCCC1	Measles CPE 47 (no result: Calb biofilm kill)
CCOC(=O)N1CCN(CC(O)COc2cc(C)ccc2C(C)C)CC1 (stereo unspecified)	Measles CPE 30 (no result: sEH inh, cytoskel mod, Calb biofilm kill, sEH act)
CC(=O)C1=C(O)CCC1=NCCc1ccccc1	Measles CPE 29
CCCSc1nnc(NC(=O)Nc2ccc(F)cc2)s1	Measles CPE 43 (no result: sEH inh, cytoskel mod, sEH act)
Cc1ccc(Cn2nnc3c(=O)[nH]c(C4CCCN(S(=O)(=O)c5ccccc5)C4)nc32)cc1 (stereo unspecified)	Measles CPE 46
CCOC(=O)N1CCN(CC(O)COC(CC)c2ccccc2)CC1 (stereo unspecified)	Measles CPE 47 (no result: sEH inh, sEH act)
O=C(NCc1ccc2c(c1)OCO2)C1CCN(c2ccc(S(=O)(=O)N3CCCC3)cc2)CC1	sEH inh 86 (no result: Calb biofilm kill)
CC1CCC2(CC1)NC(=S)N(c1ccccc1)N2 (stereo unspecified)	Calb biofilm kill 83
CCOC(=O)CN1C(=O)SC(CC(=O)Nc2nccs2)C1=O (stereo unspecified)	Measles CPE 36
CC(=NCCc1ccccc1)C1=C(O)CCC1=O	none
CCOC(=O)N1CCN(CC(O)COc2ccccc2C(C)CC)CC1 (stereo unspecified)	none
O=c1[nH]c(=O)n(CCO)c2nnn(Cc3ccccc3)c12	Measles CPE 30
CCn1c(COc2ccc(C)cc2)nnc1SCC(=O)Nc1cc(OC)ccc1OC	Measles CPE 49
COc1ccccc1N1CCN(C(CNS(=O)(=O)c2ccccc2)c2cccnc2)CC1 (stereo unspecified)	Measles CPE 33
